Experimental data published in PubChem BioAssay (NCATS).
Inconclusive results are not listed. Activity calls are given as the source filed them. Calls come from the whole dose curve; as a rule, active = well fitted curve in the direction sought with a large enough effect; inconclusive = small, poorly fitted or top-dose-only effect, or another doubt; inactive = no such curve, though single readings can be large; an effect the other way counts as inactive or inconclusive.

Columns and labels:
[1] = target: Metallo-beta-lactamase type 2 (Klebsiella pneumoniae) (UniProt C7C422); assay: qHTS to identify inhibitors of the New Delhi Metallo-beta-lactamase (NDM): assay validation screen against the NCATS LOPAC Collection (AID 1794843); details: NDM-1 enzyme, nitrocefin hydrolysis, absorbance 485 nm; series mostly up to 38.4 µM
Outline: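 Absorbance at 485 nm from nitrocefin turnover (50 uM solution added), read at plateau, gives the read-out. Compounds in DMSO were incubated first with 2 nM final NDM-1 in pH 7.0 HEPES buffer containing 1 uM ZnSO4 and 0.01% Tween20.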

[2] = target: Glutathione peroxidase 1 (Homo sapiens) (UniProt P07203); assay: Primary qHTS Assay for Inhibitors of Recombinant Selenoprotein Glutathione Peroxidase 1 (GPX1) (AID 1845191); details: recombinant GPX1, GR-coupled NADPH fluorescence, 15 min; series mostly up to 48.8 µM; note: nearly all actives have a fitted effect of over 65% in size
Outline: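 10 nM GPX1 + cpd, 30 min RT; start w/ 1 mM GSH, 0.5 mM cumene hydroperoxide, 0.5 mM NADPH, 100 nM GR, 0.01% BSA; buffer 50 mM Tris-HCl pH 7.5, 2 mM EDTA, 150 mM NaCl; Fl 340/450, 0 & 15 min.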

[3] = target: Phospholipid hydroperoxide glutathione peroxidase GPX4 (Homo sapiens) (UniProt P36969); assay: Primary qHTS Assay for Inhibitors of Recombinant Selenoprotein Glutathione Peroxidase 4 (GPX4) (AID 1845192); details: recombinant GPX4, GR-coupled NADPH fluorescence, 15 min; series mostly up to 50 µM; note: nearly all actives have a fitted effect of over 65% in size
Outline: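 NADPH consumption, followed by fluorescence at 340/450 nm between 0 and 15 min, reports GPX4 activity via coupled glutathione reductase (100 nM). Enzyme 200 nM was pre-exposed to compound 30 min; 0.5 mM cumene hydroperoxide and 1 mM GSH served as substrates.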

[4] = target: Luciferin 4-monooxygenase (Photinus pyralis) (UniProt P08659); assay: Primary firefly luciferase (FLuc) qHTS assay for identification of artifact compounds. (AID 1845220); details: purified firefly luciferase, luminescence, 5 min; series mostly up to 54.1 µM; note: nearly all actives have a fitted effect of over 60% in size; note: potency is the fitted concentration of half-maximal effect
Outline: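 Cell-free, 1536-well qHTS. Buffer pH 7.6 with 0.01% Tween-20 and 0.05% BSA; 10 uM D-luciferin, 10 uM ATP; 10 nM P. pyralis luciferase; luminescence after 5 min.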

[5] = Primary fluorescence-based thiol-reactive (MSTI) qHTS assay for identification of artifact compounds. (AID 1845221); details: MSTI thiol-reactivity probe, 1 h; series mostly up to 53.8 µM;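 note: thiol-reactive compounds lower the probe fluorescence signal; nearly all actives have a fitted effect of over 65% in size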
Outline: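 Thiol-reactive compounds detected by quenching of 4 uM MSTI fluorescence (525/598 nm) after 1 h room-temperature dark incubation in PBS pH 7.4, 2% DMSO. qHTS titration; percent inhibition Hill-fitted against Acetyl-MSTI/MSTI controls.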

[6] = tested on: Nanoluciferase (engineered Oplophorus gracilirostris luciferase); assay: Primary Nanoluciferase (NLuc) qHTS assay for identification of artifact compounds. (AID 1845222); details: NLuc-conditioned medium, Nano-Glo luminescence, 5 min; series mostly up to 54.1 µM; note: potency is the fitted concentration of half-maximal effect
Outline: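 Compounds are pinned into diluted (1:55) conditioned medium of NLuc-expressing S16 cells and held 15 min at room temperature protected from light. Nano-Glo substrate follows, and luminescence is read 5 min later.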

Measured: Potency

Sequence of Glutathione peroxidase 1 (Homo sapiens) (P07203 whole entry, looked up): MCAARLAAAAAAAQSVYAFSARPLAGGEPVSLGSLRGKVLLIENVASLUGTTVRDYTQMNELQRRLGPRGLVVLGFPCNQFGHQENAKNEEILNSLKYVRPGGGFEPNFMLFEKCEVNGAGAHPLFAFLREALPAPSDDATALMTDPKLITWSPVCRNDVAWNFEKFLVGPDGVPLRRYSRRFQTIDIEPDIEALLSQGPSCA
Sequence of Phospholipid hydroperoxide glutathione peroxidase GPX4 (Homo sapiens) (P36969 whole entry, looked up): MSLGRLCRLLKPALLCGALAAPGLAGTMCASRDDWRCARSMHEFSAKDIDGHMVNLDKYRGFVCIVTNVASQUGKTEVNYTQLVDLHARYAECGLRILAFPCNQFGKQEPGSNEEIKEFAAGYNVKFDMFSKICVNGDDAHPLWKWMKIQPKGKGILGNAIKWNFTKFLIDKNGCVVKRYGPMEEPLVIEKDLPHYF
Sequence of Metallo-beta-lactamase type 2 (Klebsiella pneumoniae) (C7C422 whole entry, looked up): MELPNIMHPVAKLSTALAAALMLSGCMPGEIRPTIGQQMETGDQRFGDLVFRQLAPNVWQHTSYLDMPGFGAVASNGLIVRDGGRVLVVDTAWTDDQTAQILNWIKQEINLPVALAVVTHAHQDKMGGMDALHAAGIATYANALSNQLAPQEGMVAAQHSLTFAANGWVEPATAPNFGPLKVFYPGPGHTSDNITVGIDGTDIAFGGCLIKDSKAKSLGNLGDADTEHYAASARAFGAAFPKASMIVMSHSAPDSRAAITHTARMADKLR

Nc1nc2ccc(Cl)cc2n2c(-c3ccccc3)nnc12
inactive: [1] | [2] | [3]

C[N+]1(C)CCC(OC(=O)C(c2ccccc2)c2ccccc2)CC1
inactive: [1] | [2] | [3]

CN1C2CCC1CC(OC(=O)C(O)c1ccccc1)C2 (centres undefined)
inactive: [1] | [2] | [3]

C#C[C@]1(O)CC[C@H]2[C@@H]3CCC4=Cc5oncc5CC4(C)[C@H]3CCC21C (some centres undefined)
inactive: [1] | [2] | [3]

C[C@@H](CN1CCC(Cc2ccccc2)CC1)[C@@H](O)c1ccc(O)cc1
inactive: [1] | [2] | [3]

CCN1/C(=C/C(C)=O)Sc2ccc(OC)cc21
inactive: [1] | [2] | [3]

CCC(CO)Nc1nc(NCc2ccccc2)c2ncn(C(C)C)c2n1 (centres undefined)
inactive: [1] | [2] | [3]

CN1CC(=O)N/C1=N/C(=O)Nc1cccc(Cl)c1
inactive: [1] | [2] | [3]

CN(C)c1nc(N)c(C(=O)N=C(N)N)nc1Cl
inactive: [1] | [2] | [3]

Brc1cc2c(cc1[C@H]1Nc3ccccc3[C@H]3C=CC[C@H]31)OCO2
inactive: [1] | [2] | [3]

NC(CCCP(=O)(O)O)C(=O)O (centres undefined)
inactive: [1] | [2] | [3]

CC(C)c1cccc(C(C)C)c1N1C(=O)c2ccc(O)cc2C1=O
inactive: [1] | [2] | [3]

Cc1ccc(S(=O)(=O)/C=C/C#N)cc1
inactive: [1] | [2] | [3]

CC(=O)/C=C1\C(=O)N(C)c2ccccc21
inactive: [1] | [2] | [3]

O=C(O)CC1CCCc2ccccc2C1O (centres undefined)
inactive: [1] | [2] | [3]

O=c1[nH]c2cc([N+](=O)[O-])c([N+](=O)[O-])cc2[nH]c1=O
inactive: [1] | [2] | [3]

CC1(C)CCC=[N+]1[O-]
inactive: [1] | [2] | [3]

Nc1nc2c(ncn2[C@@H]2O[C@H](CO)[C@@H](O)[C@@H]2O)c(=O)[nH]1
inactive: [1] | [2] | [3]

CC[C@H]1OC(=O)[C@H](C)[C@@H](O[C@H]2C[C@@](C)(OC)[C@@H](O)[C@H](C)O2)[C@H](C)[C@@H](O[C@@H]2O[C@H](C)C[C@H](NC)[C@H]2O)[C@](C)(O)C[C@@H](C)CN(C)[C@H](C)[C@@H](O)[C@]1(C)O
inactive: [1] | [2] | [3]

CCCCN(CC)c1nc(C)nc2c1c(C)cn2-c1c(C)cc(C)cc1C
inactive: all assays above

Cc1ccc(O)c(N=Nc2ccccc2)n1
inactive: [1] | [2] | [3]

COc1ccc(/C=C/C(=O)Nc2ccccc2C(=O)O)cc1OC
active: [4] 3.01 µM | [6] 21.3 µM
inactive: all other assays above

Fc1ccc2[nH]c(CN3CCN(c4ccccn4)CC3)cc2c1
inactive: all assays above

CN(CCCOc1ccc(Cc2ccccc2)cc1)CCC(=O)O
inactive: all assays above
